Experimental data: the supplement of paper PMC12067926
A number with no mark means an inactive call.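 How the source made its calls: active = growth AUC significantly below the DMSO wells by Dunnett test; inactive = the rest.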

Legend:
Assay in all cases: relative growth (AUC of 72 h growth curve relative to DMSO control, dAUC) (ratio); higher = more growth (less inhibition), active = hit call of the paper
Details in all cases: 20 µM
[1] = test system: Aeromonas 1 (Aeromonas sp. AE235)
How it was run: (§1)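 Relative growth (dAUC) is the spline-integrated area under the growth curve divided by the mean of the DMSO-only control wells. Cultures were isolates from Icelandic stream sediments and Silwood Park soil, plus whole sediment communities, grown to carrying capacity in Luria–Bertani medium and diluted 1:100 into 96-well plates containing each chemical at 20 µM (1% DMSO). A600 was read hourly for 72 h on a plate reader, with brief shaking before each read, and values were averaged over three biological replicates.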

[2] = test system: Aeromonas 2 (Aeromonas sobria)
How it was run: as §1

[3] = test system: Aeromonas 3 (Aeromonas popoffii)
How it was run: as §1

[4] = test system: Argrobacterium 1 (Agrobacterium sp.)
How it was run: as §1

[5] = test system: Arthrobacter 1 (Arthrobacter humicola)
How it was run: as §1

[6] = test system: Arthrobacter 2 (Arthrobacter humicola)
How it was run: as §1

[7] = test system: Arthrobacter 3 (Arthrobacter sp.)
How it was run: as §1

Community 10 = test system: Community 10
How it was run: as §1

Community 4 = test system: Community 4
How it was run: as §1

Community 6 = test system: Community 6
How it was run: as §1

SMILES | relative growth [1] | relative growth [2] | relative growth [3] | relative growth [4] | relative growth [5] | relative growth [6] | relative growth [7] | relative growth (Community 10) | relative growth (Community 4) | relative growth (Community 6)
C#CCOc1ccc(CCNC(=O)C(OCC#C)c2ccc(Cl)cc2)cc1OC (centres undefined) | 0.978 | 0.985 | 1 | 1.05 | 1.04 | 0.935 | 0.953 | 0.982 | 0.951 | 1.02
CN(C)C(CSS(=O)(=O)O)CSS(=O)(=O)O | 0.987 | 0.976 | 0.992 | 0.997 | 1.02 | 1.04 | 1.04 | 0.835 | 1.04 | 0.914
COP(=O)(OC)OC=C(Cl)Cl | 0.937 | 0.977 | 0.972 | 0.977 | 0.856 | 0.86 | 0.916 | 1.04 | 0.961 | 0.961
O=C1C=C(N(Cc2ccc(Cl)nc2)CC(F)F)CO1 | 0.953 | 0.967 | 0.978 | 0.974 | 1.05 | 1.08 | 1.01 | 0.814 | 1.01 | 0.923
CC(C)N1C(=O)c2ccccc2NS1(=O)=O | 0.965 | 0.994 | 0.991 | 0.998 | 1.03 | 1.05 | 1.13 | 0.86 | 0.932 | 0.962
O=C(O)c1nc(Cl)ccc1Cl | 0.95 | 0.943 | 0.997 | 0.946 | 1.03 | 0.895 | 0.963 | 0.892 | 0.903 | 0.972
N#Cc1cc(Br)c(O)c(Br)c1 | 0.985 | 0.899 | 1.01 | 1.03 | 0.984 | 0.827 | 1.02 | 0.931 | 1.08 | 1.05
CC1COC(Cn2cncn2)(c2ccc(Oc3ccc(Cl)cc3)cc2Cl)O1 (centres undefined) | 1.08 | 1.03 | 1.02 | 1.04 | 0.741 | 0.223 (active) | 0.348 (active) | 0.896 | 1.2 | 1.06
O=C1C2CC=CCC2C(=O)N1SC(Cl)(Cl)Cl (centres undefined) | 0.905 | 1.01 | 0.983 | 0.74 (active) | 0.95 | 0.769 | 0.919 | 0.58 | 0.671 | 0.614 (active)
ClC1C(Cl)C(Cl)C(Cl)C(Cl)C1Cl (centres undefined) | 1.02 | 0.964 | 0.994 | 1 | 1.04 | 0.837 | 0.909 | 0.844 | 0.976 | 0.931
CCc1cc(C)cc(CC)c1-c1c(OC(=O)C(C)(C)C)n2n(c1=O)CCOCC2 | 0.987 | 0.978 | 1.02 | 0.957 | 1.01 | 0.873 | 0.917 | 0.925 | 0.852 | 0.906
N#Cc1nn(-c2c(Cl)cc(C(F)(F)F)cc2Cl)c(N)c1[S+]([O-])C(F)(F)F (centres undefined) | 0.981 | 0.935 | 1 | 1.01 | 0.911 | 0.914 | 0.853 | 1.05 | 1.07 | 1.06
C[N+]1(C)CCCCC1 | 1.03 | 1.01 | 1.02 | 0.994 | 1.08 | 0.96 | 1.04 | 1.01 | 1.09 | 1.07
CSc1nnc(C(C)(C)C)c(=O)n1N | 0.969 | 1.01 | 1.04 | 0.991 | 0.948 | 1.06 | 0.961 | 1.03 | 1.08 | 1.02
CCOc1cc(Oc2ccc(C(F)(F)F)cc2Cl)ccc1[N+](=O)[O-] | 0.962 | 0.975 | 0.966 | 1.01 | 1.02 | 0.848 | 1.01 | 0.824 | 0.905 | 0.907
N#C/N=C1\SCCN1Cc1ccc(Cl)nc1 | 0.998 | 1 | 1 | 0.984 | 1.1 | 1.11 | 1.06 | – | 1.04 | 1.05
CC1(C)CON(Cc2ccccc2Cl)C1=O | 0.978 | 0.966 | 1.01 | 1 | 0.963 | 0.879 | 1.08 | 0.791 | 0.973 | 0.946
COc1cc(OC)nc(NC(=O)NS(=O)(=O)c2ncccc2C(=O)N(C)C)n1 | 1.06 | 1.01 | 1.03 | 0.995 | 0.976 | 1.11 | 1.05 | 1.11 | 1.08 | 1.06
CC(C)N1C(=O)N(c2ccccc2)CS/C1=N\C(C)(C)C | 1.04 | 1.1 | 1.01 | 1.07 | 0.994 | 0.59 (active) | 0.868 | 0.858 | 1.02 | 1.02
O=C(NC(=O)c1c(F)cccc1F)Nc1ccc(OC(F)(F)C(F)OC(F)(F)F)c(Cl)c1 (centres undefined) | 0.958 | 0.975 | 0.988 | 0.995 | 0.843 | 0.911 | 0.942 | 0.965 | 0.934 | 0.934
CC(C)(C)c1ccc(CSc2cnn(C(C)(C)C)c(=O)c2Cl)cc1 | 1.02 | 0.975 | 1.03 | 1.01 | 1.02 | 0.875 | 0.98 | 0.941 | 1.01 | 1.04
CCCN(CCOc1c(Cl)cc(Cl)cc1Cl)C(=O)n1ccnc1 | 1.02 | 0.971 | 1 | 1.01 | 0.702 | 0.209 (active) | 0.352 (active) | 0.868 | 0.934 | 0.982
CCOC(=O)OC1=C(c2cc(C)ccc2C)C(=O)N[C@]12CC[C@@H](OC)CC2 | 0.965 | 0.981 | 1.01 | 1.03 | 1.17 | 1.03 | 0.986 | 0.945 | 1.14 | 1.02
CCc1nn(C)c(C(=O)NCc2ccc(Oc3ccc(C)cc3)cc2)c1Cl | 1.03 | 1.06 | 1.05 | 1.02 | 1.04 | 0.892 | 1.02 | 0.804 | 0.865 | 0.897
CNC(=O)/C=C(\C)OP(=O)(OC)OC | 0.951 | 0.972 | 0.995 | 0.984 | 0.943 | 0.906 | 0.94 | 0.927 | 0.942 | 0.973
COCC(=O)N(c1c(C)cccc1C)C(C)C(=O)OC (centres undefined) | 1.03 | 1.04 | 1.04 | 1.01 | 0.944 | 0.862 | 0.994 | 1.06 | 1.05 | 1.03
COC(=O)Nc1nc2ccccc2[nH]1 | 1.01 | 0.956 | 0.973 | 0.992 | 1.04 | 1.05 | 1.12 | 0.869 | 1.02 | 0.998
